Measured values taken from PubChem BioAssay AID1917 (Vanderbilt High Throughput Screening Facility, 2009).
In all, about 3,000 compounds went through this assay and about 1,600 (53%) were called active. Another 10% or so got no clear call; they are omitted. So high a share suggests a set chosen from earlier hits. Not all results are given here. A number with no mark means an inactive call.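 Rule for the calls: active = Flux at 10 µM at least 3 SD below or above vehicle control mean in one or both replicates; inconclusive = no clear call, values can overlap the other calls; inactive = the rest.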

Each compound was assayed against ATP-sensitive inward rectifier potassium channel 1 (Homo sapiens) (UniProt P48048) (assay: retested modulators of human Kir1.1 channel – cell-based, thallium flux, duplicate, resupplied hits, confirmation (AID 1917)). Conditions: ROMK thallium flux, fluorescence ratio; at 10 µM; active compounds read low.
ATP-sensitive inward rectifier potassium channel 1 (Homo sapiens), sequence (P48048 whole entry, looked up): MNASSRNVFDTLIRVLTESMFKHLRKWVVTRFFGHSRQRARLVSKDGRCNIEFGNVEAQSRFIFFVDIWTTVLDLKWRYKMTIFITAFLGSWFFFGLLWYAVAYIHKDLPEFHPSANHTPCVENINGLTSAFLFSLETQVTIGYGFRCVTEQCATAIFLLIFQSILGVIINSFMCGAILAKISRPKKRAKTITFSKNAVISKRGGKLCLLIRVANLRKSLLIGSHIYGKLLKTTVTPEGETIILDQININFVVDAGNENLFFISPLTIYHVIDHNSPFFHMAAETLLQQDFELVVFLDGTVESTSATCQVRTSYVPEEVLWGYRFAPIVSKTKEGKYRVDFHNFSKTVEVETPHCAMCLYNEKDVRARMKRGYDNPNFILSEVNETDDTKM

Structure (SMILES)	normalized thallium flux (F/F0 slope)
CCOC(=O)c1c(NC(=O)CCl)sc(C(=O)N(CC)CC)c1C	0.0722
CCOC(=O)C1=C(C)N=c2s/c(=C\C(=O)OC)c(=O)n2C1c1ccc(OC)cc1 (configuration not stated)	0.0406 (active)
CC(C)(c1ccccc1)c1ccc(OCCN)cc1	0.0605 (active)
CCCOc1ccc(C(=O)C(CCC(CNCC)C(=O)c2ccc(OCCC)cc2)CNCC)cc1 (configuration not stated)	0.0393 (active)
Cc1ccc(S(=O)(=O)C2(S(=O)(=O)c3ccc(C)cc3)CCCC2)cc1	0.0776
CNC(=O)/C(C#N)=C/c1c(F)cccc1Cl	0.0423 (active)
O=C(CN1C(=O)NC(Cc2ccccc2)(Cc2ccccc2)C1=O)NCC1CCCCC1	0.056 (active)
COc1ccccc1-n1c(C)nc2cc(C(=O)NCc3ccc4c(c3)OCO4)ccc21	0.0924
Cc1ccc(C(=O)C[n+]2cc(-c3ccccc3)n3c2CCCCC3)cc1	0.0564 (active)
CN(NC(=O)c1ccccc1F)c1nc(C(F)(F)F)nc2ccccc12	0.0894
N=c1c2c(-c3ccccc3)c(-c3ccccc3)n(Cc3ccccc3)c2ncn1CCCO	0.0532 (active)
COCCNC(=O)/C(C#N)=C/c1cccc(OCc2ccccc2)c1	0.042 (active)
Cc1cc2cc(CN(Cc3cccs3)Cc3nnnn3CC3CCCO3)c(=O)[nH]c2cc1C (configuration not stated)	0.0575 (active)
Cc1ccc(CNC(=O)CC2Sc3ccccc3NC2=O)cc1 (configuration not stated)	0.086
O=C(Nc1ccc(N2CCOCC2)cc1)c1ccc(-c2ccccc2[N+](=O)[O-])o1	0.108 (active)
COc1ccc([N+](=O)[O-])cc1N(CC(O)CN(CC(C)C)CC(C)C)S(=O)(=O)c1ccc(C)cc1 (configuration not stated)	0.0621 (active)
Cc1cc(/C=N/NC(N)=O)c(C)n1C1CCCCC1	0.0777
O=[N+]([O-])c1cc(Cl)cc(/C=N/NC(=S)Nc2cc(S(=O)(=O)N3CCOCC3)ccc2Cl)c1O	0.0856
O=C(/C=C/c1ccc(Cl)c([N+](=O)[O-])c1)c1cccnc1	0.0474 (active)
O=C(Cc1ccc(Br)cc1)N1CCN(c2ccccn2)CC1	0.0628 (active)
COc1ccc2[nH]c(=O)c(CNc3ccc(C)c(C)c3)cc2c1	0.0713
COc1ccccc1-n1c(=S)[nH]c2c(sc(=S)n2-c2ccc(C)cc2C)c1=O	0.0774
CC1=C(C(=O)OCc2ccccc2)C(c2ccco2)n2ncnc2N1 (configuration not stated)	0.0737

Structure (SMILES)	normalized thallium flux (F/F0 slope)
Cc1cc(Br)ccc1NC(=O)c1cnc(N2CCN(c3ccccn3)CC2)c2ccccc12	0.0609 (active)
COC(=O)Cn1cc(/C=C/[N+](=O)[O-])c2ccccc21	0.0436 (active)
CCC(c1nnnn1C1CCCC1)N(Cc1cccs1)Cc1cc2cccc(C)c2[nH]c1=O (configuration not stated)	0.0635 (active)
COc1ccc(Cc2nc(-c3ccccn3)no2)cc1OC	0.0708
O=C1c2cccc3c([N+](=O)[O-])ccc(c23)C(=O)N1CC1CCCO1 (configuration not stated)	0.0565 (active)
CC(NC(=O)CC1SC(N)=NC1=O)c1ccccc1 (configuration not stated)	0.087
Cc1cc(C(C)(C)C)oc1C(=O)N(CC(=O)NC1CCCC1)Cc1ccc(Cl)cc1	0.0748
O=C(CN1CCCCCC1)NCCN1C(=O)S/C(=C\c2ccccc2Cl)C1=O	0.0525 (active)
O=C(/C=C/c1ccc(Cl)c([N+](=O)[O-])c1)c1ccc(O)cc1	0.0498 (active)
C=CCOc1cccc(CNn2cn[nH]c2=S)c1	0.0819
NC(=O)c1ccccc1N(Cc1ccccc1)S(=O)(=O)c1ccccc1	0.0757
CC(C)CN(CC(C)C)CC(O)CN(c1ccccc1)S(=O)(=O)c1ccccc1[N+](=O)[O-] (configuration not stated)	0.0763
Fc1ccc2[nH]c3c(N4CCSCC4)ncnc3c2c1	0.0617 (active)
Cc1ccc2c(=O)oc(N(C)C)nc2c1	0.0826
COc1ccc(Br)cc1C(=O)Nc1cccc(C)c1C	0.0855
O=C(/C=C/c1ccc(Cl)cc1Cl)c1cccnc1	0.0511 (active)
C#CCOCCOCCOCCNc1nc(N2CCN(C(=O)[C@H](CCC(=O)O)n3cc(C(N)CO)nn3)CC2)nc(N2CCN(C(=O)[C@H](CCCCN)n3cc(C(N)[C@H](C)CC)nn3)CC2)n1 (some centres not stated)	0.0789
CCOC(=O)Cc1csc(SCC(=O)NC(C)C23CC4CC(CC(C4)C2)C3)n1 (configuration not stated)	0.0513 (active)
CC1=CC2=NC(=O)/C(=C/c3coc4ccccc4c3=O)C(=N)N2O1	0.0388 (active)
CCOc1ccc(-n2cnnn2)cc1S(=O)(=O)N1CCC(C)CC1C (configuration not stated)	0.0657 (active)
COc1ccc(C(CCNCc2ccccc2F)c2ccc(F)cc2)cc1 (configuration not stated)	0.0609 (active)
COc1ccc(C2=CC(c3cccc(OC)c3)n3nnnc3N2)cc1 (configuration not stated)	0.0704
CS(=O)(=O)c1ccc(Cl)c(NC(=O)Nc2ccccc2)c1	0.0706

Structure (SMILES)	normalized thallium flux (F/F0 slope)
O=C(Cc1ccccc1Cl)N1CCN(c2ccccn2)CC1	0.0716
COc1ccc(-c2[nH]ncc2CN(C)Cc2c(C)n[nH]c2C)c(OC)c1	0.0773
Cc1nc2ccccc2nc(=O)c1NNc1ccc([N+](=O)[O-])cc1	0.0842
CC(C)(C)CC(C)(C)NCC(O)COCCOc1ccc(Br)cc1 (configuration not stated)	0.0489 (active)
CNc1nccc(-c2ccc(Cl)cc2)c1C#N	0.0744
CCOC(=O)Cc1csc(NC(=O)CSc2ccc(Br)cc2)n1	0.0659 (active)
Cc1nnnn1/C(=C\c1ccccc1)C(=O)OCC(=O)N1CC2(C)CC1CC(C)(C)C2 (configuration not stated)	0.0442 (active)
CC(NCc1ccccc1OC1CCCC1)c1ccccc1 (configuration not stated)	0.0563 (active)
O=C(CN1C(=O)NC2(CCCCC2)C1=O)NCCC1=CCCCC1	0.0839
O=C(CCl)N(Cc1cccc([N+](=O)[O-])c1)c1cccc(Cl)c1	0.0469 (active)
CCCC(c1nnnn1C(C)(C)C)N1CCN(Cc2ccccc2)CC1 (configuration not stated)	0.0716
Cc1ccc(N2C(=O)C3CC3C2=O)cc1 (configuration not stated)	0.0794
CC1CCCN(S(=O)(=O)c2ccc(N(C(=O)c3cnccn3)C(C(=O)NC3CCCCC3)c3cccs3)cc2)C1 (configuration not stated)	0.0633 (active)
Cc1cccn2c(=O)c3cc(C(=O)N4COCC4(C)C)n(C)c3nc12	0.0444 (active)
CN1CCN(c2ccc(S(=O)(=O)N3CCCCC3)cc2NC(=O)Cc2ccccc2F)CC1	0.0614 (active)
N#Cc1c(N)n(CCOC(=O)c2ccc(Cl)cc2)c2nc3ccccc3nc12	0.0672 (active)
COc1ccccc1N1CCN(CCCCOc2ccc(F)cc2)CC1	0.0581 (active)
O=C(CCN1CCc2ccccc2C(O)(c2ccccc2)C1)c1ccc2c(c1)OCCO2 (configuration not stated)	0.0602 (active)
CCC(C)(C)n1nnnc1C(c1cccs1)N1CCN(c2nc3ccccc3s2)CC1 (configuration not stated)	0.0713
CN(C)c1ccc(C=C2C(=O)OC3(CCCC3)OC2=O)cc1	0.0453 (active)
O=[N+]([O-])c1ccc(N=Cc2c(O)ccc3ccccc23)cc1	0.064 (active)
CCOc1ccc2nc(N3CCCN(C(=O)Nc4ccccc4C)CC3)c(C#N)cc2c1	0.0592 (active)
N=c1n(CCc2ccccc2)c2ccccc2n1Cc1ccccc1F	0.0479 (active)

Structure (SMILES)	normalized thallium flux (F/F0 slope)
Cc1cccc(Oc2c([N+](=O)[O-])c(=O)n(C)c3ccccc23)c1	0.063 (active)
N#C/C(=C\c1ccccc1C(F)(F)F)C(=O)Nc1ccccc1F	0.0489 (active)
Cc1ccc(C)c(NC(=O)CSc2nc3c(oc4ccccc43)c(=O)n2-c2ccccc2)c1	0.077
CCOc1ccccc1C1C(C(=O)OC)=CN(C)C=C1C(=O)OC	0.0653 (active)
Cc1ccccc1CCN(CC(=O)NC1CCCCC1)C(=O)c1csnn1	0.0568 (active)
O=C1C(=O)N(c2ccccc2)c2ccccc21	0.0906
O=C(/C=C/Sc1ncn[nH]1)c1ccc(Cl)cc1	0.0389 (active)
Nc1ccccc1SC(C[N+](=O)[O-])c1ccccc1 (configuration not stated)	0.0367 (active)
O=C(Nc1ccccc1-c1ccccc1)c1cccs1	0.0658 (active)
CCCCCCCCCCOC(=O)C[N+](C)(C)CC1CCCCC1O (configuration not stated)	0.0597 (active)
CSc1nc2nc3c(c(=O)n2[nH]1)CCC3	0.0761
CC(=O)Nc1cccc(OCC(=O)/C=C2\N(C)c3ccccc3C2(C)C)c1	0.0622 (active)
CCN1C(=O)/C(=C2/Sc3ccccc3N2CCCS(=O)(=O)O)SC1=S	0.0827
CCOC(=O)N/N=C1\CC(C)S(=O)(=O)c2ccc(Cl)cc21 (configuration not stated)	0.0738
c1ccc2c(c1)CSc1sccc1C2=C1CCNCC1	0.0498 (active)
N#C/C(=C/c1cccc([N+](=O)[O-])c1)c1nnc2n1CCCCC2	0.0362 (active)
CCOc1ccc2nc(Cl)c(C3CC(c4ccccc4)=NN3C(=O)c3cccs3)cc2c1 (configuration not stated)	0.084
CCCS(=O)(=O)N1CCC(C(=O)NCCCN(C)Cc2ccccc2)CC1	0.0759
O=C(NCCc1ccc2c(c1)OCCO2)c1cc2ccccc2o1	0.0628 (active)
COc1ccc(N=Cc2c(O)[nH]c3ccccc23)cc1OC	0.0799
COc1cc2c(cc1OC)C(/C=C/c1ccco1)=NCC2	0.0485 (active)
N#C/C(=C\C1=C(N2CCOCC2)C(=C\c2ccccc2)/CC1)C(=O)Nc1ccccc1F	0.0509 (active)
O=C(O)c1ccc2c(c1)C(=O)N(c1ccc(/C=C/C(=O)c3ccccc3)cc1)C2=O	0.0504 (active)
